Results from PubChem BioAssay AID1159580 (chemical genetic matrix, 2015).
Values joined by “and” are separate entries in the source; they are usually repeats but may differ in a detail not shown here. Equal values may be shown once. About 2,000 (36%) of roughly 5,500 compounds were called active. Not shown: some 18% with an inconclusive outcome. Rule as the data show it: active = normalized growth mostly below about 0.91 (no sharp cut-off); inconclusive = no clear call, values can overlap the other calls; inactive = mostly above about 0.92. The list shows a part of the results.

Test: chemical genetic growth profiling, strain panel (AID 1159580);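 also: tested at 20 µM; growth read once vehicle control cultures reached saturation at 30 °C; 1 = growth at the plate median or of vehicle wells; lower values mean less growth of the strain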
Conditions: S. cerevisiae deletion strains, growth OD

Measured: normalized growth

CC(C)(C)NCC(O)COc1cccc2c1C[C@H](O)[C@H](O)C2 (stereo not given in full)
inactive: locus YAL021C, strain ccr4, hits give low values 0.99 | locus YAL026C, strain drs2, hits give low values 1.01 | locus YAL030W, strain snc1, hits give low values 0.995 | locus YBL061C, strain skt5, hits give low values 1 | locus YBR009C, strain hhf1, hits give low values 0.999 | locus YBR021W, strain FUR4, hits give low values 1.03 | locus YBR023C, strain chs3, hits give low values 1.01 | locus YBR171W, strain sec66, hits give low values 1.01 | locus YBR229C, strain ROT2, hits give low values 1.01 | locus YBR231C, strain swc5, hits give low values 1 | locus YBR279W, strain paf1, hits give low values 1 | locus YCL011C, strain gbp2, hits give low values 1 | locus YCL016C, strain dcc1, hits give low values 1 | locus YCL029C, strain bik1, hits give low values 0.997 | locus YCL061C, strain MRC1, hits give low values 1.01 | locus YCL069W, strain vba3, hits give low values 1 | locus YCR088W, strain abp1, hits give low values 1 | locus YDL005C, strain med2, hits give low values 1.01 | locus YDL035C, strain GPR1, hits give low values 0.983 | locus YDL040C, strain nat1, hits give low values 0.999 | locus YDL074C, strain BRE1, hits give low values 1.06 | locus YDL101C, strain DUN1, hits give low values 0.999 | locus YDL134C, strain PPH21, hits give low values 1 | locus YDL185W, strain tfp1, hits give low values 0.96 | locus YDL192W, strain arf1, hits give low values 0.982 | locus YDR001C, strain nth1, hits give low values 1.01 | locus YDR069C, strain doa4, hits give low values 1 | locus YDR101C, strain arx1, hits give low values 1.05 | locus YDR137W, strain rgp1, hits give low values 1.01 | locus YDR150W, strain NUM1, hits give low values 0.992 | locus YDR159W, strain sac3, hits give low values 1 | locus YDR162C, strain NBP2, hits give low values 0.964 | locus YDR195W, strain ref2 0.999 | locus YDR297W, strain sur2, hits give low values 1 | locus YDR318W, strain mcm21, hits give low values 0.979 | locus YDR334W, strain swr1, hits give low values 1.02 | locus YDR335W, strain msn5, hits give low values 1 | locus YDR388W, hits give low values 0.989 | locus YDR392W, strain spt3, hits give low values 1.01 | locus YDR502C, strain sam2, hits give low values 0.99 | locus YEL003W, strain gim4, hits give low values 1 | locus YEL037C, strain rad23, hits give low values 1.01 | locus YEL061C, strain CIN8 (second series), hits give low values 1.01 | locus YEL061C, strain CIN8, hits give low values 0.999 | locus YER015W, strain faa2, hits give low values 0.999 | locus YER016W, strain bim1, hits give low values 1.01 | locus YER110C, hits give low values 0.976 | locus YER111C, strain swi4, hits give low values 1 | locus YER155C, strain BEM2 (second series), hits give low values 0.997 | locus YER155C, strain BEM2, hits give low values 0.999 | locus YER167W, strain BCK2, hits give low values 0.996 | locus YFR010W, strain ubp6, hits give low values 1.02 | locus YGL078C, strain dbp3, hits give low values 0.989 | locus YGL086W, strain mad1, hits give low values 1.02 | locus YGL167C, strain pmr1, hits give low values 1 | locus YGL173C, strain kem1, hits give low values 1.01 | locus YGL227W, strain vid30, hits give low values 1.01 | locus YGL240W, strain doc1, hits give low values 1 | locus YGL248W, strain PDE1, hits give low values 1.01 | locus YGL253W, strain hxk2, hits give low values 1.02 | locus YGR135W, strain pre9, hits give low values 0.951 | locus YGR229C, strain SMI1, hits give low values 0.989 | locus YGR252W, strain gcn5, hits give low values 0.986 | locus YHR013C, strain ard1, hits give low values 1.03 | locus YHR027C, strain rpn1, hits give low values 1 | locus YHR030C, strain SLT2, hits give low values 0.992 and 1.02 | locus YHR079C, strain IRE1 (second series), hits give low values 0.987 | locus YHR079C, strain IRE1, hits give low values 1.01 | locus YHR094C, strain hxt1, hits give low values 0.995 | locus YHR129C, strain ARP1, hits give low values 0.991 | locus YHR142W, strain chs7, hits give low values 1.01 | locus YHR200W, strain rpn10, hits give low values 0.987 | locus YIL066C, strain RNR3, hits give low values 1 | locus YIL073C, strain SPO22, hits give low values 0.883 | locus YIL125W, strain kgd1, hits give low values 0.998 | locus YIR030C, strain dcg1, hits give low values 0.984 | locus YJL092W, strain hpr5, hits give low values 1.01 | locus YJL095W, strain BCK1 (second series), hits give low values 1.01 | locus YJL095W, strain BCK1, hits give low values 1.02 and 1.04 | locus YJL115W, strain asf1, hits give low values 1.02 | locus YJL129C, strain trk1, hits give low values 1 | locus YJL134W, strain LCB3, hits give low values 0.989 | locus YJL154C, strain vps35, hits give low values 0.995 | locus YJL164C, strain tpk1, hits give low values 1 | locus YJL166W, strain qcr8, hits give low values 1 | locus YJL168C, strain set2, hits give low values 1 | locus YJL187C, strain SWE1 (second series), hits give low values 1.01 | locus YJL187C, strain SWE1, hits give low values 1.01 | locus YJR043C, strain POL32, hits give low values 1 | locus YJR066W, strain TOR1, hits give low values 1
